# Screens from PubChem.
# Compounds with a hit are over-represented: about 19% of the library has one in this group of screens.
# uPA surface inh: blocks generation of uPA at the cell surface; cell surface uPA generation assay, qHTS; Potency, µM (highest dose often 38.3 µM), hits mostly inhibitors; actives 0.31% (n = 330,000); AID 540303; active = well fitted inhibition curve with a large enough effect; inconclusive = small, poorly fitted or top-dose-only effect; inactive = no such curve, though single readings can be large or run the other way; tested in mouse RAW 264.7 cells; also: nearly all actives have a fitted effect of over 55% in size
# DT40 TDP1 CPT: growth inhibition of DT40 Tdp1-/-;hTDP1 cells with camptothecin (screen for TDP1 inhibitors); chicken DT40 Tdp1-/-;hTDP1 cells + 20 nM CPT, ATP luminescence, 48 h; Potency, µM (series often up to 46.2 µM), usual class: inhibitors; actives 12% (n = 420,000); also: nearly all actives have a fitted effect of over 55% in size
#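 Cell growth measured by CellTiter-Glo luminescence after a minimum 48 h, 37 C compound exposure with 20 nM CPT in Tdp1-knockout DT40 cells stably expressing hTDP1, seeded 400/well; qHTS titration format.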
# IL1B secr inh: blocks inflammasome-driven IL-1 beta release. actives 4.7% (n = 360,000). activity change, % at 57.5 µM. THP-1 LPS/ATP IL-1B secretion, AlphaLISA, 16 h; active compounds read low; in the data active = activity change below about -50%; inconclusive = mostly about -30% to -49%
#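 Secreted IL-1B measured by AlphaLISA bead assay after 16 h compound exposure of THP-1 cells; compounds (final up to 57.5 uM) added 1 h before LPS (250 ng/mL) and ATP (1.25 mM) stimulation; lower signal means less secretion.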
# DT40 TDP1 no CPT: qHTS for Inhibitors of human tyrosyl-DNA phosphodiesterase 1 (TDP1): qHTS in cells in absence of CPT. actives 15% (n = 420,000). Potency, µM (titrated, usually from 46.2 µM), hits mostly inhibitors. DT40 Tdp1-/- hTDP1 cells, no CPT, ATP luminescence, 48 h. AID 686978, 2013; also: nearly all actives have a fitted effect of over 55% in size
#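 Readout: luminescence from CellTiter-Glo after 30 min in the dark at RT. Cells: DT40 Tdp1-/- with stable hTDP1, 400/well. Exposure: compounds alone, ≥48 hr, 37 °C.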
# HT1080 IDH1KD tx: kills HT-1080 cells with IDH1 knockdown | HT-1080 IDH1 knockdown viability, ATP luminescence, 48 h | Potency, µM (doses to about 46.1 µM), actives largely listed as cytotoxic | actives 2% (n = 360,000) | AID 686971
#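 Knockdown cells (IDH1KD HT-1080) received compounds 2 h after plating at 750 cells/well and were kept 48 h at 37 °C in 5% FBS RPMI. A CellTiter-Glo luminescence read gave % activity for curve fitting.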
# HT1080NT lethal: kills 2HG-producing HT-1080-NT fibrosarcoma cells. HT-1080-NT fibrosarcoma viability, CellTiter-Glo ATP luminescence, 48 h. Potency, µM (doses to about 46.1 µM), most hits filed as cytotoxic. actives 1.6% (n = 360,000). AID 686970;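 also: NT is the 2HG producing partner of a matched IDH1 knockdown line; nearly all actives have a fitted effect of over 55% in size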
#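 Viability by CellTiter-Glo luminescence after 48 h compound exposure at 37C of HT-1080-NT cells (750/well, RPMI, 5% FBS). % activity scaled between DMSO wells and medium-only wells, then curve-fitted and categorized by curve class.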
# Numbers stand for hits; n = inactive; u = inconclusive; x = not tested or not shown; [ ] = dose if it differs, or a comment. Unless noted, calls follow the shape of the dose curve; as a rule, active = well fitted curve in the direction sought with a large enough effect; inconclusive = small, poorly fitted or top-dose-only effect, or another doubt; inactive = no such curve, though single readings can be large; an effect the other way counts as inactive or inconclusive.
SMILES,uPA surface inh,DT40 TDP1 CPT,IL1B secr inh,DT40 TDP1 no CPT,HT1080 IDH1KD tx,HT1080NT lethal
CN(Cc1ccccn1)C(=O)C1CCC(=O)N(CCc2ccc(Cl)cc2)C1 (configuration not stated),n,n,n,n,n,n
COc1ccc(CNC(=O)CCc2nc3cccnc3n2Cc2ccc(OC)cc2)cc1,x,n,x,n,x,x
CN(c1ccccc1)S(=O)(=O)c1cc(C(=O)N2CCN(c3ccccn3)CC2)ccc1Cl,n,9.2µM,u,7.31µM,n,n
COc1ccc(/C=N\NC(=O)C2COc3ccccc3O2)cc1O (configuration not stated),n,15µM,n,u,12µM,15µM
COc1ccc(/C=C/C(=O)c2ccc3ccccc3c2O)cc1CN1CCOCC1,n,u,-67.5,18.4µM,n,n
CN(CCCNC(=O)CSc1cc(=O)n(C)c2cc(Cl)ccc12)Cc1ccccc1,n,u,u,n,21µM,u
CCOc1ccc2nc(NC(=O)c3nc(SCc4ccccc4F)ncc3Cl)sc2c1,x,n,x,u,x,x
CCCc1cc(C(=O)N/N=C/c2cccn2C)cs1,n,n,n,n,n,n
C=CCN1C(c2ccc(Br)cc2)=CS/C1=C(/C#N)c1nnc(N2CCOCC2)n1-c1ccccc1,n,7.3µM,n,8.2µM,n,n
COc1ccccc1CNC(=O)c1ccc2c(c1)N(Cc1cc(C)ccc1C)C(=O)c1ccccc1S2,x,9.2µM,x,9.2µM,x,x
COc1cc(-c2nn3c(-c4cccnc4)nnc3s2)cc(OC)c1OC,x,u,n,u,n,n
COc1ccc(CC(=O)Nc2cc(S(=O)(=O)N3CCCCC3)ccc2OC(C)C)cc1OC,x,u,n,20.6µM,n,n
CCn1c(CC(=O)Nc2ccccc2F)nnc1SCC(=O)NC1=NCCS1,x,u,n,u,n,n
O=S(=O)(c1ccc2ccccc2c1)N1CCN(C(=S)Nc2ccc(F)c(Cl)c2)CC1,n,u,-69,u,u,n
Cc1ccsc1C(=O)OCC(=O)c1ccc(OC(F)F)cc1,n,n,n,n,n,n
COc1ccc(/C=C/C(=O)c2ccccc2O)cc1CN1CCOCC1,n,16.4µM,n,u,u,u
CCOc1ccc(OCC)c(-c2c(=O)n(OCc3ccccc3C(=O)OC)c3ccccc3[n+]2[O-])c1,x,13µM,n,13µM,n,n
CN(CCOc1ccccc1)C(=S)Nc1ccc(OC(F)F)cc1,n,n,-57.5,n,n,n
Cc1ccc(-c2nn3c(C)nnc3c3ccccc23)cc1S(=O)(=O)N(C)CCO,n,u,n,u,n,n
Cc1ccc(C(=O)O/N=C\c2ccc(N3CCCCC3)c([N+](=O)[O-])c2)cc1,n,u,n,13µM,n,n
CN(C)c1ccc(/C=C/c2c(F)cnc3ccccc23)cc1,x,7.9µM,x,3.2µM,x,x
CCN(Cc1ccccc1)CC(O)COC(c1ccc(OC)cc1)c1ccc(OC)cc1 (configuration not stated),n,21µM,n,21µM,n,u
Cc1ccc(N(C)S(=O)(=O)c2ccc3c(c2)CC(C)N3C(=O)C2CC2)cc1 (configuration not stated),n,u,n,u,n,n
O=C(NC(Cc1ccccc1)C(=O)O)C1CCN(S(=O)(=O)c2ccccc2C(F)(F)F)CC1 (configuration not stated),n,n,n,n,n,n
Cc1cc(C(=O)c2ccc(Cl)cc2)c(NC(=O)CCl)s1,n,8.2µM,-116.9,7.31µM,u,u
SMILES,uPA surface inh,DT40 TDP1 CPT,IL1B secr inh,DT40 TDP1 no CPT,HT1080 IDH1KD tx,HT1080NT lethal
Cc1ccnc(Nc2nc(-c3c(C)nc4sccn34)cs2)c1,n,u,-61,u,n,n
O=C(COc1ccc(Br)cc1Cl)N1CCN(c2ccccn2)CC1,n,n,n,n,n,n
COC(=O)c1nc2n(n1)C(c1cccc(Cl)c1)C(C(=O)Nc1ccccc1OC)=C(C)N2 (configuration not stated),x,n,x,n,x,x
CCCC1CC(C)(c2csc(Nc3ccc(OCC)cc3)n2)OC1=O (configuration not stated),u,13µM,n,15µM,n,n
COc1ccc(-c2cc(C3CC3)nc(SCC(=O)c3cccs3)c2C#N)cc1,n,u,n,12µM,n,n
CC1CCc2nc(/C(C#N)=C/c3ccncc3)sc2C1 (configuration not stated),n,18.4µM,n,u,n,n
Cc1ccc(C(=O)N[C@@H](C)CN2C3=NC[C@H](C(C)C)N3C[C@H]2Cc2ccc(O)cc2)cc1Br,n,4.6µM,u,5.8µM,n,n
O=C1[C@H]2[C@H](C=CC[C@H]2C(=O)N2CCN(c3ccccc3)CC2)CCN1Cc1ccc(Cl)c(Cl)c1,n,16µM,-51,18µM,n,n
O=C(CNC(=O)c1ccco1)NCC(=O)OCc1ccc(Cl)cc1Cl,n,n,n,n,n,n
COc1cccc(S(=O)(=O)N(C)C[C@H]2OCc3cnnn3CCCC(=O)N([C@H](C)CO)C[C@H]2C)c1,x,n,n,n,n,n
COc1ccccc1N1CCN(C(=O)C2CCN(S(=O)(=O)c3ccc(C)cc3)CC2)CC1,n,n,n,u,n,n
CN(CCOc1ccccc1)CC(O)COc1ccccc1 (configuration not stated),n,u,n,u,n,n
CC(C)CN(C(=O)CN1CCc2ccccc21)c1c(N)n(CC(C)C)c(=O)[nH]c1=O,n,n,n,n,n,n
COc1ccc(COCC(O)CN2CCC(C(N)=O)CC2)cc1OC (configuration not stated),n,n,n,n,n,n
C/C(=N\n1c(C)nc2ccccc2c1=O)c1ccc(N)cc1,n,u,n,18.4µM,n,n
Cc1ccc2[nH]c(=O)c(CN(CCCN3CCOCC3)C(=O)NC3CCCCC3)cc2c1,x,n,n,n,n,n
COc1ccccc1C(c1nnnn1C(C)(C)C)N1CCCCCC1 (configuration not stated),n,20.6µM,n,18.4µM,n,n
CCc1nc2ccc(C(=O)NCCc3ccccn3)cn2c1N(CC)Cc1cccc(Br)c1,x,8.2µM,n,9.2µM,u,u
O=c1c2ccccc2n(CC(O)CN2CCCCC2)c2ccccc12 (configuration not stated),n,n,x,n,n,n
CN(CC1COc2ccccc2O1)C(=S)NC1CCCCC1 (configuration not stated),n,u,u,u,n,n
CCN(CC)C(=O)[C@H]1C[C@H](CC(=O)NCCN2CCOCC2)C(=O)N2CCc3c([nH]c4cc(-c5ccco5)ccc34)[C@]12C,n,20.6µM,n,u,n,n
CC1CCCCC1NC(=O)CN1C(=O)NC(Cc2ccccc2)(Cc2ccccc2)C1=O (configuration not stated),n,u,n,u,n,n
O=C(c1ccc(Cl)c([N+](=O)[O-])c1)N1CCN(Cc2ccc3c(c2)OCO3)CC1,n,n,-75.6,u,n,n
CCN(C(=O)Cn1nc2c3cc(F)ccc3n(Cc3cccc(C)c3)cc-2c1=O)c1cccc(C)c1,x,n,x,n,x,x
